# Paper PMC5540273 (PLoS ONE, 2017)
# How the values were obtained:
# Conditions in all cases: concentration: 1 μM, replicates: in singlicate; n = 1
# PIK3CG = system: PIK3CG
# PIK4CB = system: T1, PIK4CB
# T1 construct: gene PI4KB
# PIKFYVE = system: PIKFYVE
# PIM1 = system: PIM1
# PIM2 = system: PIM2
# PIM3 = system: PIM3
# PIP5K1A = system: PIP5K1A
# PIP5K1C = system: PIP5K1C
# PIP5K2B = system: PIP5K2B
# PIP5K2C = system: T2, PIP5K2C
# T2 construct: gene PIP4K2C
# 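Also: KINOMEscan kinase panel screen.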
Compound,%Inh (PIK3CG) [%],%Inh (PIK4CB) [%],%Inh (PIKFYVE) [%],%Inh (PIM1) [%],%Inh (PIM2) [%],%Inh (PIM3) [%],%Inh (PIP5K1A) [%],%Inh (PIP5K1C) [%],%Inh (PIP5K2B) [%],%Inh (PIP5K2C) [%]
COc1cc2ncn(-c3cc(OCCCc4ccccc4)c(C(N)=O)s3)c2cc1OC [GSK205189],0,0,0,0,0,0,0,69,0,9
Nc1nccc2scc(-c3ccc4c(c3)CCN4C(=O)Cc3ccccc3)c12 [GSK2576924],5,20,0,20,0,3,3,29,15,13
C[C@@H]1CC[C@H](C(=O)NC2CCCCC2)CN1c1cc(-c2ccc3c(N)n[nH]c3c2)nc(N)n1 [GSK2291363],0,0,0,22,0,8,100,53,52,30
O=C(Nc1n[nH]c2nc(-c3ccccc3)c(Br)cc12)C1CC1 [SB-708998],0,0,0,4,0,0,0,14,33,0
